Results on 26 compounds are retold here after PubChem BioAssay (NCATS).

Results filed as inconclusive are left out. A call without a number means that no potency is given here. Activity calls are given as the source filed them. Calls follow the shape of the dose curve; as a rule, active = well fitted inhibition curve with a large enough effect; inconclusive = small, poorly fitted or top-dose-only effect; inactive = no such curve, though single readings can be large or run the other way.
Potency is read from the fitted curve at half-maximal effect.

The test system of this experiment is Zika virus NS2B-NS3 protease (unlinked complex). Kind of experiment: Primary screen GU Rhodamine qHTS for Zika virus inhibitors: Unlinked NS2B-NS3 protease assay (AID 1347159). Also: nearly all actives have a fitted effect of over 60% in size. The note with it: Recombinant ZIKV NS2B-NS3 protease, Rhodamine110 substrate fluorescence; series mostly up to 107 µM. In outline:
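Buffer 10 mM Tris-HCl pH 8.0, 0.01% Tween 20. Unlinked protease 25 nM; compound preincubation 15 min, RT, protected from light. Substrate Rhod110, 1.5 microM; ~15% conversion in 15 min.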
Consider `CC(=O)O[C@H]1[C@H](O[C@H]2[C@@H]3C=CO[C@@H](O[C@@H]4O[C@H](CO)[C@@H](O)[C@H](O)[C@H]4O)[C@@H]3[C@@]3(CO)O[C@@H]23)O[C@@H](C)[C@H](OC(=O)/C=C/c2ccccc2)[C@H]1OC(=O)/C=C/c1ccccc1`, for which the Potency result is “inactive”.
Turning to `CC(C)C(C#N)O[C@@H]1O[C@H](CO[C@@H]2O[C@@H](C)[C@H](O)[C@@H](O)[C@H]2O)[C@@H](O)[C@H](O)[C@H]1O` (stereo partly specified), the Potency entry is “inactive”.
The same measure for `COc1cc(/C=C/C(=O)OC[C@H]2O[C@@](CO)(O[C@H]3O[C@H](CO)[C@@H](O)[C@H](O)[C@H]3O)[C@@H](OC(=O)/C=C/c3ccc(O)c(OC)c3)[C@@H]2O)ccc1O`: “inactive”; for `C=C(C)C(=O)OC1C(OC(C)=O)/C(C=O)=C\CC/C(CO)=C/C2OC(=O)C(=C)C21` (stereo unspecified): “inactive”; for `C=C1C(O)C(O)C2(CC3C(C)=CCC4C(C)(CO)CCCC34C)OC2C1O` (stereo unspecified): “inactive”.
For `C[C@H]1CC(=O)Nc2cccc(-c3cnn(C(C)(C)C)c3)c2N1`, the Potency entry is “inactive”.
As to `CC[C@H]1OC(=O)[C@](C)(F)C(=O)[C@H](C)[C@@H](O[C@@H]2O[C@H](C)C[C@H](N(C)C)[C@H]2O)[C@](C)(OC)C[C@@H](C)C(=O)[C@@H](C)[C@H]2N(CCCCn3cc(-c4cccc(N)c4)nn3)C(=O)O[C@]12C`, the Potency result was “inactive”.
The same measure for `OC[C@H]1O[C@@H](Oc2cc(O)c3c(c2)O[C@@H](c2ccc(O)cc2)[C@H](O)C3)[C@H](O)[C@@H](O)[C@@H]1O`: “inactive”.
For `COc1c2c(c(CO)c3c1C(=O)OC3)OC1(C)CCC3(O)C(C)(C)OC(=O)CCC3(C)C1C2` (stereo unspecified) the value was “inactive”; for `C[C@@H]1CCN(C(=O)N2CCCC2)C[C@@H]1N(C)c1ncnc2[nH]ccc12`, “inactive”.
For `COC1C(=O)CCC2(CO2)C1(O)C1(C)OC1CC=C(C)C` (stereo unspecified) the value was 44.7 µM (active).
On to `CCCC1(c2ccccc2)NC(=O)N(CC(=O)N(C)Cc2c(F)cccc2Cl)C1=O` (stereo unspecified), for which the Potency entry is “inactive”.
The same measure for `CC[C@@H](O)C[C@@H]1C(C)=C[C@@H]2CCCC[C@@H]2[C@@]1(C)C(=O)O`: “inactive”; for `COc1ncc2cc(C(=O)Nc3cc(C(=O)NCc4cccc(Cl)c4)ccc3Cl)c(=O)[nH]c2n1`: “inactive”; for `CC(C)C(=O)OC[C@H]1O[C@H](O[C@H]2O[C@H](CO)[C@@H](O)[C@H](O)[C@H]2O)[C@H](O)[C@@H](O)[C@@H]1O`: “inactive”.
The same measure for `C=C1C(=O)OC2C1CCC(=C)C1CC(OC(C)=O)C(=C)C12` (stereo unspecified): 31.6 µM (active).
Consider `C=C[C@H]1C(O[C@@H]2O[C@H](CO)[C@@H](O)[C@H](O)[C@H]2O)OC=C2C(=O)N3CCc4c([nH]c5ccccc45)C3CC21` (stereo partly specified), for which the Potency entry is “inactive”.
For `C[C@H](NC(c1cccc(C[P+](=O)O)c1)[C@H](C)O)c1ccc(Cl)c(Cl)c1` (stereo partly specified) the value was “inactive”.
With `C=CC(C)(C)c1[nH]c2cc3c(cc2c1CC1NC(=O)C2CCCN2C1=O)C=CC(C)(C)O3` (stereo unspecified), the Potency result is “inactive”.
For `CC(O)CO[C@@H]1O[C@H](CO)[C@@H](O)[C@H](O)[C@H]1O` (stereo partly specified) the value was “inactive”; for `O=C(O)c1ccc(CN2CCC(CN[C@@H]3C[C@H]3c3ccccc3)CC2)cc1`, “inactive”; for `CC(O)/C=C/C1(O)C2(C)COC1(C)CC(O)C2` (stereo unspecified), “inactive”.
The same measure for `CC(=O)OC1C(=O)C2(C)C(O)CC3OCC3(OC(C)=O)C2C(OC(=O)c2ccccc2)C2(O)CC(OC(=O)C(O)C(NC(=O)c3ccccc3)c3ccccc3)C(C)=C1C2(C)C` (stereo unspecified): “inactive”; for `CN(C)CCn1cc(S(=O)(=O)c2cccc(F)c2)c2cccnc21`: “inactive”; for `Cc1c(C(=O)N2CCOc3ccc(-c4ccc(N)nc4)cc3C2)ccc(S(C)(=O)=O)c1F`: “inactive”.
In the case of `CC(c1ncncc1F)C(O)(Cn1cncn1)c1ccc(F)cc1F` (stereo unspecified), the Potency result is “inactive”.
